Measured values published in PubChem BioAssay (NCI).
About 83,000 compounds went through this panel and 20% of them were active in at least one assay; those are over-represented in the sample as a whole.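 In brief: 96-well plates, 48 h treatment, single concentration, percent growth endpoint.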 Active and inactive are the calls of the source. How the source made its calls: active means growth percent below 10; inactive means the rest.

What was measured:
Assay in all cases: NCI-60 one-dose screen, 48 h (100 = growth as untreated, 0 = no growth, -100 = all killed)
Settings in all cases: 10 µM unless noted
NCI-H23 lung = test system: NCI-H23 lung
NCI-H226 lung = test system: NCI-H226 lung
NCI-H322M lung = test system: NCI-H322M lung
HOP-62 NSCLC = test system: HOP-62 NSCLC
NCI-H460 lung = test system: NCI-H460 lung
HOP-92 NSCLC = test system: HOP-92 NSCLC
NCI-H522 lung = test system: NCI-H522 lung
A549/ATCC NSCLC = test system: A549/ATCC NSCLC
786-0 renal = test system: 786-0 renal
COLO 205 colon = test system: COLO 205 colon

Measured: growth

Brc1cc(-c2cc(-c3ccc4c(c3)OCCO4)[nH]n2)cs1
inactive: NCI-H23 lung 52.2% | NCI-H226 lung 74% | NCI-H322M lung 70.8% | HOP-62 NSCLC 61% | NCI-H460 lung 24.1% | HOP-92 NSCLC 65.2% | NCI-H522 lung 29.6% | A549/ATCC NSCLC 42.8% | 786-0 renal 79.2% | COLO 205 colon 57.8%

CC(=O)Nc1ccccc1-c1nc2ccccc2s1
inactive: NCI-H23 lung 91.8% | NCI-H226 lung 98.9% | NCI-H322M lung 101% | HOP-62 NSCLC 101% | NCI-H460 lung 101% | HOP-92 NSCLC 96.6% | NCI-H522 lung 95.7% | A549/ATCC NSCLC 106% | 786-0 renal 104% | COLO 205 colon 113%

O=C1[C@H]2Cc3c([nH]c4ccccc34)[C@H](c3ccc(Br)cc3)N2C(=O)CN1C1CCN(CC2CCCCC2)CC1
inactive: NCI-H23 lung 83.5% | NCI-H226 lung 92.5% | NCI-H322M lung 92.8% | HOP-62 NSCLC 82.2% | NCI-H460 lung 54.1% | HOP-92 NSCLC 77.2% | NCI-H522 lung 83.6% | A549/ATCC NSCLC 79.4% | 786-0 renal 83.4% | COLO 205 colon 81.3%

CNC(=O)c1cc(N2CCc3cc(NC(=O)Nc4ccc(N5CCN(C)CC5)c(C(F)(F)F)c4)ccc32)ccn1
inactive: NCI-H23 lung 88.4% | NCI-H226 lung 99.4% | NCI-H322M lung 96.6% | HOP-62 NSCLC 76.7% | NCI-H460 lung 62.6% | HOP-92 NSCLC 69% | NCI-H522 lung 103% | A549/ATCC NSCLC 68.6% | 786-0 renal 29.3% | COLO 205 colon 104%

O=C1CSC(c2cn(-c3ccccc3)nc2-c2ccc(Cl)cc2)N1c1ccccc1 (stereo not given)
inactive: NCI-H23 lung 96.9% | NCI-H226 lung 98.4% | NCI-H322M lung 112% | HOP-62 NSCLC 99.6% | NCI-H460 lung 111% | HOP-92 NSCLC 100% | NCI-H522 lung 95.7% | A549/ATCC NSCLC 98.1% | 786-0 renal 106% | COLO 205 colon 120%

NS(=O)(=O)c1cccc(Nc2nc(SCC(=O)c3ccc(Cl)cc3)nc3c2CCC3)c1
inactive: NCI-H23 lung 75.1% | NCI-H226 lung 87.7% | NCI-H322M lung 97.1% | HOP-62 NSCLC 76.3% | NCI-H460 lung 97.6% | HOP-92 NSCLC 63.3% | NCI-H522 lung 95.6% | A549/ATCC NSCLC 91.7% | 786-0 renal 82.5% | COLO 205 colon 109%

O=C(CCCCCCNC(=O)c1csc(Br)n1)NO
active: HOP-92 NSCLC 5.32%
inactive: NCI-H23 lung 47.7% | NCI-H226 lung 79% | NCI-H322M lung 61.6% | HOP-62 NSCLC 48.2% | NCI-H460 lung 34.9% | NCI-H522 lung 15.7% | A549/ATCC NSCLC 34.8% | 786-0 renal 72.4% | COLO 205 colon 20.9%

C[C@]12CC[C@H]3[C@@H](CC=C4C[C@@H](O)CC[C@@]43C)[C@@H]1CC[C@@H]2[C@](C)(O)CCc1cccnc1
inactive: NCI-H23 lung 52.5% | NCI-H226 lung 73.4% | NCI-H322M lung 79.5% | HOP-62 NSCLC 61.3% | NCI-H460 lung 63.5% | HOP-92 NSCLC 66.8% | NCI-H522 lung 36.6% | A549/ATCC NSCLC 70.1% | 786-0 renal 80.8% | COLO 205 colon 70.8%

COc1ccc(/C(=N\N=C(N)N)c2ccc(Cl)cc2)cc1OC
inactive: NCI-H23 lung 87.2% | NCI-H226 lung 88.6% | NCI-H322M lung 79.6% | HOP-62 NSCLC 69.1% | NCI-H460 lung 78% | NCI-H522 lung 74.3% | A549/ATCC NSCLC 76.1% | 786-0 renal 59.2% | COLO 205 colon 80%
active: HOP-92 NSCLC -0.241%

CNCCN(C)c1ccc(Nc2cc(NC3CC3)n3ncc(C#N)c3n2)cc1NC(C)=O
active: NCI-H23 lung -5.36% | NCI-H460 lung 8.31% | HOP-92 NSCLC -9.1% | NCI-H522 lung -35.4% | COLO 205 colon 4.36%
inactive: NCI-H226 lung 10.6% | NCI-H322M lung 10.5% | HOP-62 NSCLC 13.4% | A549/ATCC NSCLC 12% | 786-0 renal 12.8%

COc1cc(NC(=O)Nc2cccc(-c3cc(=O)c4c(OC)c(OC)c(OC)cc4o3)c2)cc(OC)c1OC
active: HOP-92 NSCLC -8.97%
inactive: NCI-H23 lung 34.6% | NCI-H226 lung 49.7% | NCI-H322M lung 64.4% | HOP-62 NSCLC 49.7% | NCI-H460 lung 31.5% | NCI-H522 lung 39.6% | A549/ATCC NSCLC 57.2% | 786-0 renal 35.3% | COLO 205 colon 58.1%

COc1ccc2[nH]cc(-c3nc(N)nnc3-c3cn(C)c4ccc(Br)cc34)c2c1
active: NCI-H522 lung 7.41%
inactive: NCI-H23 lung 43.9% | NCI-H226 lung 34.7% | NCI-H322M lung 53.7% | HOP-62 NSCLC 38.9% | NCI-H460 lung 15.1% | HOP-92 NSCLC 44% | A549/ATCC NSCLC 35.6% | 786-0 renal 24.1% | COLO 205 colon 20%

COc1ccc(/C=N/NC(=O)CSc2nc(-c3cnccn3)cc(-c3cccs3)c2C#N)cc1
inactive: NCI-H23 lung 72.8% | NCI-H226 lung 75.1% | NCI-H322M lung 84.4% | HOP-62 NSCLC 53.4% | NCI-H460 lung 37.4% | HOP-92 NSCLC 63.1% | NCI-H522 lung 81.1% | A549/ATCC NSCLC 50.5% | 786-0 renal 22.6% | COLO 205 colon 68.1%

Cc1ccc(C(=O)CSc2nnc(-c3ccc(-c4ccc(Cl)cc4)nc3C)o2)cc1
inactive: NCI-H23 lung 93% | NCI-H226 lung 88.6% | NCI-H322M lung 95.8% | HOP-62 NSCLC 92.5% | NCI-H460 lung 107% | HOP-92 NSCLC 88% | NCI-H522 lung 91.7% | A549/ATCC NSCLC 106% | 786-0 renal 104% | COLO 205 colon 117%

O=C(CSc1nc2ccccc2c(=O)n1-c1ccc(S(=O)(=O)Nc2ccc(Cl)nn2)cc1)Nc1ccc(S(=O)(=O)Nc2ccc(Cl)nn2)cc1
inactive: NCI-H23 lung 100% | NCI-H226 lung 99% | NCI-H322M lung 101% | HOP-62 NSCLC 104% | NCI-H460 lung 101% | HOP-92 NSCLC 107% | NCI-H522 lung 101% | A549/ATCC NSCLC 105% | 786-0 renal 98.7% | COLO 205 colon 111%

COC(=O)CCSC1=C(C)C(=O)c2ccccc2C1=O
inactive: NCI-H23 lung 71.3% | NCI-H226 lung 86.7% | NCI-H322M lung 99% | HOP-62 NSCLC 107% | NCI-H460 lung 101% | HOP-92 NSCLC 88.6% | NCI-H522 lung 62.4% | A549/ATCC NSCLC 106% | 786-0 renal 103% | COLO 205 colon 120%

O=C1[C@H]2Cc3c([nH]c4ccccc34)[C@H](c3ccc(Cl)cc3)N2C(=O)CN1C1CCN(CC2CCCCC2)CC1
inactive: NCI-H23 lung 75.8% | NCI-H226 lung 88.2% | NCI-H322M lung 93.6% | HOP-62 NSCLC 79.7% | NCI-H460 lung 35.5% | HOP-92 NSCLC 70.5% | NCI-H522 lung 71.5% | A549/ATCC NSCLC 64.4% | 786-0 renal 75% | COLO 205 colon 51.4%

O=C1Nc2ccccc2/C1=N\c1nnc(-c2ccccc2)o1
inactive: NCI-H23 lung 91.8% | NCI-H226 lung 88.7% | NCI-H322M lung 86.8% | HOP-62 NSCLC 82.6% | NCI-H460 lung 99.2% | HOP-92 NSCLC 72.2% | NCI-H522 lung 88.4% | A549/ATCC NSCLC 103% | 786-0 renal 108% | COLO 205 colon 107%

CN1CCN(Cc2ccc(NC(=O)c3cncc(C#Cc4cnc5ccc(OC6CCOCC6)nn45)c3)cc2C(F)(F)F)CC1
active: NCI-H23 lung -58.7% | NCI-H226 lung -58.4% | NCI-H322M lung -44.7% | HOP-62 NSCLC -77.4% | NCI-H460 lung -77.9% | HOP-92 NSCLC -31.8% | NCI-H522 lung -75.5% | A549/ATCC NSCLC -77.3% | 786-0 renal -89.1% | COLO 205 colon -82.8%

Cn1ncc2ncc(-c3ccc4ncc(C#N)c(N5CCc6cc(F)c(Cl)cc65)c4c3)cc21
active: HOP-92 NSCLC 7.43%
inactive: NCI-H23 lung 46.8% | NCI-H226 lung 24.7% | NCI-H322M lung 38.9% | HOP-62 NSCLC 22.3% | NCI-H460 lung 38.5% | NCI-H522 lung 20.3% | A549/ATCC NSCLC 27.8% | 786-0 renal 21.8% | COLO 205 colon 51.4%

O=S(=O)(Oc1ccc(-c2cn3ccoc3n2)cc1)C1CCCCC1
inactive: NCI-H23 lung 102% | NCI-H226 lung 86.7% | NCI-H322M lung 101% | HOP-62 NSCLC 105% | NCI-H460 lung 100% | HOP-92 NSCLC 99.9% | NCI-H522 lung 87.9% | A549/ATCC NSCLC 99.4% | 786-0 renal 100% | COLO 205 colon 103%

O=S(=O)(NCCCNc1nccc(-c2[nH]c(-c3ccccc3)nc2-c2ccc(F)c(O)c2)n1)c1cccc(F)c1
inactive: NCI-H23 lung 90.4% | NCI-H226 lung 96.7% | NCI-H322M lung 103% | HOP-62 NSCLC 116% | NCI-H460 lung 78% | HOP-92 NSCLC 94.6% | NCI-H522 lung 87.5% | A549/ATCC NSCLC 92.4% | 786-0 renal 101% | COLO 205 colon 96.3%

CNC(=O)c1cc(-n2ccc3cc(NC(=O)Nc4ccc(N5CCN(C)CC5)c(C(F)(F)F)c4)ccc32)ccn1
active: 786-0 renal -13.7%
inactive: NCI-H23 lung 88.6% | NCI-H226 lung 96.4% | NCI-H322M lung 85.4% | HOP-62 NSCLC 75.6% | NCI-H460 lung 60% | HOP-92 NSCLC 71.1% | NCI-H522 lung 101% | A549/ATCC NSCLC 68.2% | COLO 205 colon 90.8%

Cn1ncc2c(C(=O)c3ccc(F)cc3)nc(C(C)(C)C)nc21
inactive: NCI-H23 lung 95.8% | NCI-H226 lung 101% | NCI-H322M lung 97.8% | HOP-62 NSCLC 94.8% | NCI-H460 lung 101% | HOP-92 NSCLC 56.4% | NCI-H522 lung 91.8% | A549/ATCC NSCLC 91.9% | 786-0 renal 101% | COLO 205 colon 108%

O=C(Nc1cccc(Cl)c1)Nc1nc2cc([N+](=O)[O-])ccc2o1
active: HOP-92 NSCLC -4.19%
inactive: NCI-H23 lung 38.4% | NCI-H226 lung 56.1% | NCI-H322M lung 37.4% | HOP-62 NSCLC 58% | NCI-H460 lung 26.5% | NCI-H522 lung 18.2% | A549/ATCC NSCLC 44.6% | 786-0 renal 44.2% | COLO 205 colon 75.1%

Cc1[nH]c(C(=O)Nc2ccccc2OCc2cccc(C(=O)NCCN)c2)cc1Cl
inactive: NCI-H23 lung 102% | NCI-H226 lung 101% | NCI-H322M lung 92.9% | HOP-62 NSCLC 103% | NCI-H460 lung 100% | HOP-92 NSCLC 84.5% | NCI-H522 lung 95% | A549/ATCC NSCLC 95.2% | 786-0 renal 81% | COLO 205 colon 102%

O=C(/C=C/c1ccccc1Cl)Nc1ncc(Cc2cc(Cl)ccc2Cl)s1
inactive: NCI-H23 lung 50.9% | NCI-H226 lung 39.4% | NCI-H322M lung 48.5% | HOP-62 NSCLC 22% | HOP-92 NSCLC 35.4% | NCI-H522 lung 12.3% | A549/ATCC NSCLC 40% | 786-0 renal 33.3%
active: NCI-H460 lung 8.08% | COLO 205 colon 5.37%
